Records with an inconclusive call do not appear. Calls of active or inactive are those of the source. Unless noted, calls come from the whole dose curve.
Tests used:
[1] = Nuclear factor erythroid 2-related factor 2/antioxidant responsive element (Nrf2/ARE) small molecule agonists: qHTS cell viability counter screen in human keratinocytes (AID 1919968; active = well fitted curve in the direction sought with a large enough effect in the repeat runs; an effect the other way counts as inactive or inconclusive; note: nearly all actives have a fitted effect of over 55% in size)
Outline: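 Fluorescence read-out from CellTiter-Fluor after 1 h at 37 C. Wells held HaCaT-derived ARE-luciferase reporter cells (1,500/well) treated 23 h with DMSO-dissolved compounds. Run in the same wells as the luciferase agonist read.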

[2] = Nuclear factor erythroid 2-related factor 2/antioxidant responsive element (Nrf2/ARE) small molecule agonists: luciferase reporter gene qHTS assay in human keratinocytes (AID 1919969); note: nearly all actives have a fitted effect of over 35% in size
[3] = biological target: Gonadotropin-releasing hormone receptor (Homo sapiens) (UniProt P30968); assay: Human gonadotropin-releasing hormone receptor (GnRHR) small molecule agonists, calcium flux assay in GnRHR-HEK293 cells (AID 1920063); note: nearly all actives have a fitted effect of over 35% in size
Outline: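 Calcium-dye fluorescence, Ex/Em=480/540, recorded every 1 sec over 3 min after compound addition to GnRHR-HEK293 cells. Cells had been seeded 18 hours earlier and dye-loaded for 1 hour at 37 C. Fifteen concentrations, triplicates.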

[4] = biological target: KiSS-1 receptor (Homo sapiens) (UniProt Q969F8); assay: Human kisspeptin (KISS1R) small molecule agonists, calcium flux assay in KISS1R-HEK293 cells (AID 1920064; active = well fitted curve in the direction sought with a large enough effect in the repeat runs; an effect the other way counts as inactive or inconclusive)
Outline: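 Calcium flux read-out: kinetic fluorescence at Ex/Em=480/540, 1 s intervals over 3 min, after pin-tool compound addition to dye-loaded KISS1R-HEK293 cells. Fifteen concentrations, triplicates.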

[5] = G protein-coupled receptor (GPCR) small molecule agonists, calcium flux assay: HEK293 wild type cell line counter screen (AID 1920065)
Outline: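 Agonist mode; 18 h seeding at 37 C, 1 h dye load at 37 C; compounds pinned from DMSO, ATP as positive control; kinetic fluorescence 480/540 nm, 3 min, 1 s reads; 15 concentrations, triplicate.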

[6] = p53 small molecule agonists, cell-based qHTS assay with human liver microsomes (AID 1963577)
Outline: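 Compounds act here after metabolic activation: human liver microsomes and NADPH, both at 0.5 mg/mL final, were co-added to p53RE-bla cells. Incubation ran 16 h at 37 C, followed by LiveBLAzer detection.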

[7] = p53 small molecule agonists, cell-based qHTS assay with rat liver microsomes (AID 1963578)
Outline: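 Read-out is beta-lactamase reporter fluorescence (LiveBLAzer, 2 h, room temperature, dark) in p53RE-bla cells treated 16 h at 37 C with compound, rat liver microsomes and NADPH, both 0.5 mg/mL final.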

[8] = p53 small molecule agonists, cell-based qHTS assay with human liver microsomes: qHTS cell viability counter screen (AID 1963579); note: nearly all actives have a fitted effect of over 45% in size
Outline: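 Cells carrying the p53 response-element beta-lactamase reporter are treated for 16 h at 37 C with test compounds in the presence of human liver microsomes and NADPH (both 0.5 mg/mL final); ATP-based CellTiter-Glo luminescence then reports viability.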

[9] = p53 small molecule agonists, cell-based qHTS assay with rat liver microsomes: qHTS cell viability counter screen (AID 1963580); note: nearly all actives have a fitted effect of over 45% in size
Outline: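 Cytotoxicity counter screen: intracellular ATP measured by CellTiter-Glo luminescence in the same wells as the beta-lactamase reporter read, on HCT-116 p53RE-bla cells exposed 16 h at 37 C to compounds with rat liver microsomes and NADPH, each 0.5 mg/mL final.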

[10] = p53 small molecule agonists, cell-based qHTS assay: qHTS cell viability counter screen (AID 1963581); note: nearly all actives have a fitted effect of over 45% in size
Outline: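 Cytotoxicity read-out: ATP-based luminescence (CellTiter-Glo, 30 min RT) measured in the same wells as the p53 reporter assay, HCT-116 p53RE-bla cells, 16 h compound exposure at 37 C.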

[11] = p53 small molecule agonists, cell-based qHTS assay (AID 1963582; active = well fitted activation curve with a large enough effect in the signal ratio in the repeat runs, not every such curve was filed as active; the % refers to the signal ratio)
Outline: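 Fluorescence intensity read-out of a beta-lactamase reporter under a p53 response element. Cells were exposed to DMSO-dissolved compounds for 16 h at 37 C, then developed with FRET substrate for 2 h at RT.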

[12] = biological target: 5-hydroxytryptamine receptor 2A (Homo sapiens) (UniProt P28223); assay: 5-hydroxytryptamine receptor 2A (HTR2A) small molecule antagonists, cell-based qHTS assay (AID 1963586); note: nearly all actives have a fitted effect of over 45% in size
Outline: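 CHO cells stably expressing human HTR2A were plated for 18 h at 37 C, then loaded with calcium dye for 1 h. Compounds were preincubated 5 min at room temperature before DOI (4 nM solution) was added. Kinetic fluorescence was read for 3 min.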

[13] = biological target: 5-hydroxytryptamine receptor 2A (Homo sapiens) (UniProt P28223); assay: 5-hydroxytryptamine receptor 2A (HTR2A) small molecule agonists, cell-based qHTS assay (AID 1963587); note: nearly all actives have a fitted effect of over 30% in size
Outline: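 CHO cells stably expressing human HTR2A, plated 18 h, loaded with calcium dye 1 h at 37 C. Agonist mode: compounds added and intracellular calcium fluorescence recorded kinetically for 2 min at 1 sec intervals.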

[14] = biological target: Muscarinic acetylcholine receptor M1 (Homo sapiens) (UniProt P11229); assay: Cholinergic receptor muscarinic 1 (CHRM1) small molecule antagonists, cell-based qHTS assay (AID 1963588); note: nearly all actives have a fitted effect of over 40% in size
Outline: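 Compounds were tested at 15 concentrations in three independent runs. Dye-loaded CHRM1-CHO cells were exposed 5 min at room temperature before stimulation by acetylcholine added at 50nM. Intracellular calcium was read kinetically on FDSS for 3 min.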

[15] = biological target: Muscarinic acetylcholine receptor M1 (Homo sapiens) (UniProt P11229); assay: Cholinergic receptor muscarinic 1 (CHRM1) small molecule agonists, cell-based qHTS assay (AID 1963589); note: nearly all actives have a fitted effect of over 35% in size
Outline: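 Calcium flux read-out: kinetic fluorescence at 1 sec intervals after pin-tool compound addition to dye-loaded CHRM1-CHO cells (human M1). Agonist mode; 15 concentrations tested in triplicate independent runs.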

[16] = cAMP Responsive Elements (CRE) small molecule agonists, cell-based qHTS assay (AID 1963590)
Outline: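 Beta-lactamase reporter readout: LiveBLAzer B/G FRET substrate, 2 h at room temperature, added after 3 h compound treatment of CRE-bla HEK 293T cells at 37 C/5% CO2.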

[17] = cAMP Responsive Elements (CRE) small molecule antagonists, cell-based qHTS assay (AID 1963591; active = well fitted inhibition curve with a large enough effect in the signal ratio in the repeat runs, not every such curve was filed as active; the % refers to the signal ratio)
Outline: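 HEK293T CRE-bla; 18 h preincubation; compound pin-transfer; NKH477 0.25 uM final, 3 h, 37 C; LiveBLAzer FRET substrate 2 h RT.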

[18] = biological target: Beta-2 adrenergic receptor (Homo sapiens) (UniProt P07550); assay: Adrenergic beta2 receptor (ADRB2) small molecule antagonists, cell-based qHTS assay (AID 1963592); note: series mostly up to about 92 µM; nearly all actives have a fitted effect of over 50% in size
Outline: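 Assay format: CHO-ADRB2 cells, 18-20hr seeding at 37C/5% CO2, then compound plus 1nM isoproterenol agonist mix for 0.5hr RT. Homogeneous time-resolved fluorescence cAMP detection after 1hr, expressed as 665/615 nm ratio.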

[19] = biological target: D(2) dopamine receptor (Homo sapiens) (UniProt P14416); assay: Dopamine D2 receptor (DRD2) small molecule agonists, cell-based qHTS assay (AID 1963594); note: nearly all actives have a fitted effect of over 35% in size
Outline: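 HEK293 cells stably expressing human DRD2, pre-treated with PDE inhibitor Ro20-1724 (0.1 mM final) and compound 10 min at room temperature, then stimulated with NKH477 (200nM […]) for 30 min. cAMP read by HTRF (665/620 nm).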

[20] = biological target: D(2) dopamine receptor (Homo sapiens) (UniProt P14416); assay: Dopamine D2 receptor (DRD2) small molecule antagonists, cell-based qHTS assay (AID 1963595; active = well fitted inhibition curve with a large enough effect in the signal ratio in the repeat runs, with a control signal flat; the % refers to the signal ratio)
Outline: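 Readout: HTRF cAMP, cAMP-d2 competing with cellular cAMP for anti-cAMP cryptate, read after 1 h. Cells: DRD2-HEK293. Conditions: 0.1 mM Ro20-1724, 12 nM quinpirole, 200 nM NKH477, 30 min RT.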
% is set by controls: 0 for no effect and ±100 for the full control effect.

KiSS-1 receptor (Homo sapiens), sequence (Q969F8 whole entry, looked up): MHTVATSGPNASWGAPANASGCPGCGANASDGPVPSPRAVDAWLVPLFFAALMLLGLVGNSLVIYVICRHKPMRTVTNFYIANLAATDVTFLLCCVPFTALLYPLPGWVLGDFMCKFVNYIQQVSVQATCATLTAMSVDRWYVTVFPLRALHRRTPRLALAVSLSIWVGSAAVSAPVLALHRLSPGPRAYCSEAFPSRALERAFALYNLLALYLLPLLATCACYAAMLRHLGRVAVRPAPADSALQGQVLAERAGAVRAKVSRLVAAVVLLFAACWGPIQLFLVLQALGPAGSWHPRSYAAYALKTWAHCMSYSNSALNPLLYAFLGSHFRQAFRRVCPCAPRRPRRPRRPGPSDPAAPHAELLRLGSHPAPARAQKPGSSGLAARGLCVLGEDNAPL
Beta-2 adrenergic receptor (Homo sapiens), sequence (P07550 whole entry, looked up): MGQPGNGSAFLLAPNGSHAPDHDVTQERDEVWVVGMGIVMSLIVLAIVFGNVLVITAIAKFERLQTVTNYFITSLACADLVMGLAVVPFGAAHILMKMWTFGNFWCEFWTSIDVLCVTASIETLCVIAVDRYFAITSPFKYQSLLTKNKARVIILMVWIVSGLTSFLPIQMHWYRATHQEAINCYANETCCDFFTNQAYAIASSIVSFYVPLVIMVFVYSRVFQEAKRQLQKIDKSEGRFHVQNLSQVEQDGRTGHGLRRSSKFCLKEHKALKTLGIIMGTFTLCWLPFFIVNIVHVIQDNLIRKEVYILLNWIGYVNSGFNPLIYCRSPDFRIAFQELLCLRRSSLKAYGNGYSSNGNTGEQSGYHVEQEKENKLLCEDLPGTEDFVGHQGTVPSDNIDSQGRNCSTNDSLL
5-hydroxytryptamine receptor 2A (Homo sapiens), sequence (P28223 whole entry, looked up): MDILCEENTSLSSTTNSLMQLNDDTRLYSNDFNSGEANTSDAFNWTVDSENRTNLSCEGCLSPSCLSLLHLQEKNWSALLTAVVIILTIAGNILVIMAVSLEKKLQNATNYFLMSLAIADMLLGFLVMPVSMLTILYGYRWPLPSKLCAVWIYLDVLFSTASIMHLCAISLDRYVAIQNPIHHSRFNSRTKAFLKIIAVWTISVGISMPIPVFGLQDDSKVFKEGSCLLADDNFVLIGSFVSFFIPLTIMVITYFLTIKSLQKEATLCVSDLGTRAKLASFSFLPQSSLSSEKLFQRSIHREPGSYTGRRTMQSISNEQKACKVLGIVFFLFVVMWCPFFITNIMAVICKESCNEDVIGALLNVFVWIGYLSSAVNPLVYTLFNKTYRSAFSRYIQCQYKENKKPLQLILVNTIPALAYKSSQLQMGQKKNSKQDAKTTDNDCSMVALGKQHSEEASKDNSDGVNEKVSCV
Gonadotropin-releasing hormone receptor (Homo sapiens), sequence (P30968 whole entry, looked up): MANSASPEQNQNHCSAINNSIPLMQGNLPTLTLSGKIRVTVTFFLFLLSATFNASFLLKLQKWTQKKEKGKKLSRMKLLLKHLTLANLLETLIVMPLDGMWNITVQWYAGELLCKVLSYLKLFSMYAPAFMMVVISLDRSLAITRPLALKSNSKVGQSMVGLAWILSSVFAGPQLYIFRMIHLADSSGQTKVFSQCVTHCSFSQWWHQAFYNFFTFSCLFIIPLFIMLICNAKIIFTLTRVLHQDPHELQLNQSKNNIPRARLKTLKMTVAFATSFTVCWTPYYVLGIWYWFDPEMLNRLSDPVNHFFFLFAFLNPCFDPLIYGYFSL
Muscarinic acetylcholine receptor M1 (Homo sapiens), sequence (P11229 whole entry, looked up): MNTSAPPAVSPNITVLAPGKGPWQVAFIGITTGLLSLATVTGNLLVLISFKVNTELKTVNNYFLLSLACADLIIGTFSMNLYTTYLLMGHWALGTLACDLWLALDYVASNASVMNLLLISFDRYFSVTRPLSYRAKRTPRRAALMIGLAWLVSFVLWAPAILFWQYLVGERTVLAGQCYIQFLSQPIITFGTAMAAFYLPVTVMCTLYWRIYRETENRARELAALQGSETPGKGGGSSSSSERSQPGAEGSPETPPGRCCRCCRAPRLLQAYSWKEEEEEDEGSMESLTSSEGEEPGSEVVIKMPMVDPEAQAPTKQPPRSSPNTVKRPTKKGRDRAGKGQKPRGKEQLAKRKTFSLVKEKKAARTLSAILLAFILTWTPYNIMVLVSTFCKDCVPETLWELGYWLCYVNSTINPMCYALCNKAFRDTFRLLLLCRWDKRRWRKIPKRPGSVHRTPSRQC
D(2) dopamine receptor (Homo sapiens), sequence (P14416 whole entry, looked up): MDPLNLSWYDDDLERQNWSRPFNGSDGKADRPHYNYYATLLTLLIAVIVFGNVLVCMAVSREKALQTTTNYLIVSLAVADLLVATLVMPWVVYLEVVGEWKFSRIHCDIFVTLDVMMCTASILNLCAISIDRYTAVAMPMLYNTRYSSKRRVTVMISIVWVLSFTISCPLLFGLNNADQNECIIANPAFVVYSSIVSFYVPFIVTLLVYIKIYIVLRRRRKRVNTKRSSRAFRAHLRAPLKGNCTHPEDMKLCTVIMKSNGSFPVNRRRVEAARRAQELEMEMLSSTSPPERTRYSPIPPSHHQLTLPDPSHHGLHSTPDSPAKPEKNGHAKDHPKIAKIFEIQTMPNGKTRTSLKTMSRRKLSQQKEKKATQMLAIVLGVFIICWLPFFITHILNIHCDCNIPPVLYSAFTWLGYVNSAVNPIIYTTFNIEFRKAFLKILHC

NC(=S)Nc1cccc2ccccc12
inactive: activity change, negative = cytotoxicity [1] -1.52% [at 8.39 µM] | activity, positive = activation [2] -4.89% [at 8.39 µM] | activity change [3] 0.074% [at 5.22 µM, stronger effect = higher value] | activation [4] 6.64% [at 6.97 µM] | activation [5] -0.659% [at 5.23 µM] | activation [6] 6% [at 5.99 µM] | activation [7] 0.459% [at 5.99 µM] | activity change, negative = cytotoxicity [8] 3.12% [at 5.99 µM] | activity change, negative = cytotoxicity [9] 8.96% [at 5.99 µM] | activity change, negative = cytotoxicity [10] 19.8% [at 5.99 µM] | activation [11] -2.75% [at 5.99 µM] | activity, negative = inhibition [12] 12.8% [at 5.62 µM] | activation [13] 1.75% [at 7.02 µM] | activity, negative = inhibition [14] -5.9% [at 5.58 µM] | activation [15] 0.152% [at 6.97 µM] | activation [16] -1.04% [at 8.39 µM] | activity change, negative = inhibition [17] 1.21% [at 8.39 µM] | activity change, negative = inhibition [18] -15.5% [at 8.39 µM] | activation [19] 2.03% [at 8.39 µM] | activity change, negative = inhibition [20] -0.294% [at 8.38 µM]

C1COCCO1
inactive: Potency [1] | Potency [2] | Potency [3] | Potency [4] | Potency [5] | Potency [6] | Potency [7] | Potency [8] | Potency [9] | Potency [10] | Potency [11] | Potency [12] | Potency [13] | Potency [14] | Potency [15] | Potency [16] | Potency [17] | Potency [18] | Potency [19] | Potency [20]

COCc1ccc(COC)cc1
inactive: Potency [1] | Potency [2] | Potency [3] | Potency [4] | Potency [5] | Potency [6] | Potency [7] | Potency [8] | Potency [9] | Potency [10] | Potency [11] | Potency [12] | Potency [13] | Potency [14] | Potency [15] | Potency [16] | Potency [17] | Potency [19] | Potency [20]

C=C(C)C(=O)OCCCCCCCC(C)C
inactive: Potency [1] | Potency [2] | Potency [3] | Potency [4] | Potency [5] | Potency [6] | Potency [7] | Potency [8] | Potency [9] | Potency [10] | Potency [11] | Potency [12] | Potency [13] | Potency [14] | Potency [15] | Potency [16] | Potency [17] | Potency [18] | Potency [20]

CCCCCCC(C)(C)C(=O)O
inactive: Potency [1] | Potency [2] | Potency [3] | Potency [4] | Potency [5] | Potency [6] | Potency [7] | Potency [8] | Potency [9] | Potency [10] | Potency [11] | Potency [12] | Potency [13] | Potency [14] | Potency [15] | Potency [16] | Potency [18] | Potency [19] | Potency [20]

C=CCCCCCCCC
inactive: Potency [1] | Potency [2] | Potency [3] | Potency [4] | Potency [5] | Potency [6] | Potency [7] | Potency [8] | Potency [9] | Potency [10] | Potency [11] | Potency [12] | Potency [13] | Potency [14] | Potency [15] | Potency [16] | Potency [17] | Potency [19] | Potency [20]

NC(=O)c1ncn([C@@H]2O[C@H](CO)[C@@H](O)[C@H]2O)c1O
inactive: Potency [1] | Potency [2] | Potency [3] | Potency [4] | Potency [5] | Potency [6] | Potency [7] | Potency [8] | Potency [9] | Potency [10] | Potency [11] | Potency [12] | Potency [13] | Potency [14] | Potency [15] | Potency [16] | Potency [17] | Potency [19] | Potency [20]

CCC(=O)OCc1ccc(OC)cc1
inactive: Potency [1] | Potency [2] | Potency [3] | Potency [4] | Potency [5] | Potency [6] | Potency [7] | Potency [8] | Potency [9] | Potency [10] | Potency [11] | Potency [12] | Potency [13] | Potency [14] | Potency [15] | Potency [16] | Potency [18] | Potency [19] | Potency [20]

— PubChem BioAssay (Tox21)
